Test [1] is described as follows: ovarian cancer cell viability with rucaparib, profiling panel, oncology-focused library, rucaparib conditional (AID 1508598). Conditions: patient-derived ovarian cancer cells, CellTiter-Glo viability, 144 h, stronger effect = lower value.
Test [2] can be described thus: viability rescue of complex I mutant cybrids, primary screen, cell-based, galactose medium, ATP luminescence (AID 1645843;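 active = z-score of at least 1.8 in each of two replicates, scored against plate mean and spread of sample wells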;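 also: positive z means more ATP and so rescue of galactose-driven cybrid death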). Conditions: complex I mutant cybrid cells, 72 h, stronger effect = higher value.
Test [3] can be described thus: liver-stage malaria parasite growth inhibition, primary screen, cell-based, HepG2, luciferase luminescence, HepG2 viability (AID 624349; in the data active = parasite load remaining mostly below about 12%, no sharp cut-off; inactive = mostly above about 10%;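 also: 100% = mean of DMSO negative control wells on the same plate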). The conditions noted are these: P. berghei liver stage in HepG2, luciferase luminescence, concentration not given here; parasite load remaining: stronger effect = lower value; viability: measured here: HepG2 viability without parasites.
A short description of test [4]: stimulators of nuclear beta-catenin in C2C12, primary screen, imaging, WNT3A-conditioned medium, mouse C2C12, NPC library (AID 1117326; in the data active = nuclear beta-catenin stimulation mostly above about 4.2%, no sharp cut-off; inactive = mostly below about 10%). Conditions: stronger effect = higher value.
The nature of test [5]: stimulators of insulin release from INS-1E, primary screen, cell-based, 5 mM glucose, NPC library (AID 1117329;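 active = compound raises insulin release from rat beta cells at 5 mM glucose, no numeric limit stated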). The conditions noted are these: rat INS-1E insulin secretion, at 10 µM, stronger effect = higher value.
Test [6] is described as follows: growth inhibition of GSK3B-pretreated HCT116 cells – cell-based, CellTiter-Glo, 0.2 to 20 µM (AID 1117336;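 active = compounds lowering colon cancer cell viability after pretreatment blocking the GSK3B kinase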). The conditions noted are these: HCT116 viability after GSK3B inhibitor, at 20 µM, stronger effect = higher value.
A short description of test [7]: inhibition of endothelial tube formation, primary screen, imaging, VEGF stimulated, CD31 staining, tube area, NPC library (AID 1117340;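 active = compound that reduces growth-factor-driven endothelial tube area in a mixed cell culture, no cutoff stated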). Conditions: VEGF-stimulated ADSC/ECFC co-culture, at 10 µM, stronger effect = higher value.
Test [8] is described as follows: glucagon-like peptide 1 release enhancers, primary assay, NCI-H716 cell line, NPC library (AID 1117341;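 active = compound raises GLP1 secretion from the human gut endocrine cells, with no numeric limit stated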). The conditions noted are these: NCI-H716 cells, at 10 µM, stronger effect = higher value.
A short description of test [9]: HCT116 colon cancer cell growth inhibition, primary screen, CellTiter-Glo luminescence, NPC library (AID 1117342;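 active = compounds that lower survival of HCT116 colon cancer cells in the luminescence readout, no numeric limit stated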). Conditions: at 20 µM (top of the series).
Test [10] can be described thus: CellTiter-Glo luminescent readout of SW480 viability loss, NPC library primary (AID 1117343;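 active = compounds that lower viability of the colon cancer cells in the luminescence readout, with no numeric limit stated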). Conditions: CellTiter-Glo luminescence; at 20 µM (top of the series) unless noted.
A short description of test [11]: decreased DLD-1 cellular survival, CellTiter-Glo luminescent readout, NPC compound collection, primary HTS (AID 1117346;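 active = compounds that lower survival of DLD-1 colon cancer cells in the luminescence readout, no cutoff given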). Conditions: DLD-1 viability, CellTiter-Glo luminescence; at 20 µM (top of the series).
The nature of test [12]: growth inhibition of DIPG glioma cells, dose response, cell-based, SU-DIPG-XVII, MIPE5.0, CellTiter-Glo, qHTS (AID 1347060; cut-off not given, nearly all actives have AC50 up to about 26 µM;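 as to AC50: cells exposed to compound for 48 hours before viability readout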). Conditions: SU-DIPG-XVII viability, CellTiter-Glo ATP luminescence.
A short description of test [13]: growth inhibition of DIPG glioma cells, dose response, cell-based, JHH-DIPG-1, MIPE4.0, CellTiter-Glo, qHTS (AID 1347062; cut-off not given, nearly all actives have AC50 up to about 27 µM;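 as to AC50: cells exposed to compound for two days before readout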). The conditions noted are these: JHH-DIPG-1 viability, CellTiter-Glo ATP luminescence.
Test [14] can be described thus: viability loss in pontine glioma line – cell-based, SU-DIPG-XXV, MIPE5.0, CellTiter-Glo, qHTS, dose response (AID 1347065; cut-off not given, nearly all actives have AC50 up to about 26 µM;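 also: cells exposed to compound for 48 hours before ATP readout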). The conditions noted are these: CellTiter-Glo ATP luminescence.
A short description of test [15]: SU-DIPG-XXV glioma cell viability, MIPE5.0 library, qHTS (AID 1347068; cut-off not given, nearly all actives have IC50 up to about 30 µM;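 as to IC50: cells exposed to compound for 48 hours before viability readout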).
Test [16] in a line: sensitizers of A549 cells to miR-34 induction, primary screen, imaging, A549 dox-inducible miR-34, nuclei and caspase counts (AID 1347080;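 active = compounds whose cell count with miR-34 switched on is under 0.7 times the count with it off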). The conditions noted are these: A549 miR-34 inducible, Hoechst nuclei count, 48 h.
Test [17] in a line: survival rescue of mitochondrial mutant cells in low glucose, primary screen, MELAS cybrids, Rieske KO mouse fibroblasts, CellTiter-Glo (AID 1508586;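 active = mean z-score across replicates of 1.96 or higher in either the MELAS or the Rieske mutant cell line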;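 also: z relative to plate mean and SD of compound and empty wells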).
Test [18] in a line: growth inhibition of DIPG glioma cells, dose response, cell-based, SU-DIPG-XIII, MIPE4.0, CellTiter-Glo, qHTS (AID 1347061; cut-off not given, nearly all actives have AC50 up to about 37 µM;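 also: cells exposed to compound for 48 hours before readout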). The conditions noted are these: SU-DIPG-XIII viability, CellTiter-Glo ATP luminescence.
Test [19] in a line: SU-DIPG-VI glioma cell viability, MIPE4.0 library, CellTiter-Glo luminescence, qHTS (AID 1347066; cut-off not given, nearly all actives have AC50 up to about 30 µM;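 also: cells exposed to compound for 48 hours before readout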). Conditions: CellTiter-Glo ATP luminescence.
Where [20] appears, read: stronger effect = lower value, cell number ratio, induced over uninduced.
Where [21] appears, read: measured here: relative caspase fold change +Dox/-Dox.
The mark [22] stands for this setting: measured here: total cells with miR-34 induction, stronger effect = lower value.
Setting [23] is: measured here: total cells without miR-34 induction.

Data on four compounds can be found in PubChem BioAssay.

Where “and” joins values, the source holds several entries; their conditions need not be identical. Equal entries are not always repeated. Records with an inconclusive call do not appear. Where a structure was tested more than once in an assay, its records may differ in their call. Calls of active or inactive are those of the source.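 The calls were made as follows, unless noted: active = normalized viability below 100% at a tested concentration; inactive = the rest.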

With `CS(=O)(=O)CCNCc1ccc(-c2ccc3ncnc(Nc4ccc(OCc5cccc(F)c5)c(Cl)c4)c3c2)o1`, the viability in [1] (at 0.00488 µM, OCI-C5x cells, with rucaparib 10 µM, 100% = cells with rucaparib alone) is 111% (inactive) and 106% (inactive); in test [1] (at 0.00488 µM, OCI-C5x cells, without rucaparib), 131% (inactive) and 122% (inactive); in test [1] (at 0.00488 µM, OCI-P5x cells, with rucaparib 20 µM, 100% = cells with rucaparib alone), 95.5% (active) and 98.8% (active); in [1] (at 0.00488 µM, OCI-P5x cells, without rucaparib) it was 105% (inactive) and 108% (inactive); in test [1] (at 0.0195 µM, OCI-C5x cells, with rucaparib 10 µM, 100% = cells with rucaparib alone), 109% (inactive) and 107% (inactive); in [1] (at 0.0195 µM, OCI-C5x cells, without rucaparib), 128% (inactive) and 109% (inactive). The viability in [1] (at 0.0195 µM, OCI-P5x cells, with rucaparib 20 µM, 100% = cells with rucaparib alone) is 96.4% (active) and 103% (inactive); in test [1] (at 0.0195 µM, OCI-P5x cells, without rucaparib), 105% (inactive) and 111% (inactive); in test [1] (at 0.0781 µM, OCI-C5x cells, with rucaparib 10 µM, 100% = cells with rucaparib alone), 113% (inactive) and 110% (inactive); in test [1] (at 0.0781 µM, OCI-C5x cells, without rucaparib) it was 126% (inactive) and 113% (inactive); in [1] (at 0.0781 µM, OCI-P5x cells, with rucaparib 20 µM, 100% = cells with rucaparib alone), 103% (inactive) and 104% (inactive); in test [1] (at 0.0781 µM, OCI-P5x cells, without rucaparib) it was 111% (inactive). Moreover, the viability in test [1] (at 0.313 µM, OCI-C5x cells, with rucaparib 10 µM, 100% = cells with rucaparib alone) was 119% (inactive) and 112% (inactive); in test [1] (at 0.313 µM, OCI-C5x cells, without rucaparib), 134% (inactive) and 112% (inactive); in [1] (at 0.313 µM, OCI-P5x cells, with rucaparib 20 µM, 100% = cells with rucaparib alone), 96.8% (active) and 98.2% (active); in test [1] (at 0.313 µM, OCI-P5x cells, without rucaparib), 115% (inactive) and 118% (inactive); in [1] (at 1.25 µM, OCI-C5x cells, with rucaparib 10 µM, 100% = cells with rucaparib alone) it was 116% (inactive) and 91.4% (active); in test [1] (at 1.25 µM, OCI-C5x cells, without rucaparib), 126% (inactive). In addition, the viability in test [1] (at 1.25 µM, OCI-P5x cells, with rucaparib 20 µM, 100% = cells with rucaparib alone) was 101% (inactive) and 97.5% (active); in test [1] (at 1.25 µM, OCI-P5x cells, without rucaparib), 108% (inactive) and 114% (inactive); in [1] (at 5 µM, OCI-C5x cells, with rucaparib 10 µM, 100% = cells with rucaparib alone) it was 100% (inactive) and 93.5% (active); in test [1] (at 5 µM, OCI-C5x cells, without rucaparib), 134% (inactive) and 128% (inactive); in test [1] (at 5 µM, OCI-P5x cells, with rucaparib 20 µM, 100% = cells with rucaparib alone), 95.6% (active) and 97.1% (active); in test [1] (at 5 µM, OCI-P5x cells, without rucaparib), 106% (inactive) and 118% (inactive). Further, the z-score in test [2] is -0.555 (inactive).

On to `CCC1=C[C@@H]2CN(C1)Cc1c([nH]c3ccccc13)[C@@](C(=O)OC)(c1cc3c(cc1OC)N(C)[C@H]1[C@@](O)(C(=O)OC)[C@H](OC(C)=O)[C@]4(CC)C=CCN5CC[C@]31[C@@H]54)C2`, for which the parasite load remaining in test [3] was 30.5% (inactive). For the same compound, the viability in test [3] was 85%. Further, the nuclear beta-catenin stimulation in test [4] (at 10 µM) is 60.8% (active); in test [4] (stimulation, at 2 µM) it was 72.7%. Also, the insulin secretion stimulation in [5] is 2.25% (inactive). Also, the viability decrease in [6] was 103% (active). In test [7], the tube area decrease is 106% (active). Moreover, in [8], the GLP1 secretion stimulation is 2.5% (inactive). Besides, in [9], the inhibition of viability is 94.3% (active). The viability decrease (inhibition) in [10] is 91.4% (active); in test [11] it was 76.7% (active). The AC50 in test [12] is 204 nM (active); in [13], 13.2 nM (active); in [14], 204 nM (active). Besides, the IC50 in test [15] was 1150 nM (active). The fold change in [16] (setting [20]) is 0.917 (inactive); in test [16] (setting [21]) it was 1.02. Further, the cell count stood at 1860 in test [16] (setting [22]) and 2030 in [16] (setting [23]). The z-score is -2.16 (inactive) in [17] (MELAS cybrid survival, CellTiter-Glo 48 h, stronger effect = higher value); 1.89 in test [17] (Rieske KO mouse fibroblast survival, CellTiter-Glo 72 h); -2.04 (inactive) in [2].

On to `NCCCC(N)(C(=O)O)C(F)F` (centres undefined), for which the nuclear beta-catenin stimulation in test [4] (at 10 µM) was -0.1% (inactive); in test [4] (stimulation, at 2 µM), -0.3%. Further, in [5], the insulin secretion stimulation was -2.2% (inactive). Moreover, the viability decrease in test [6] is 6.2% (inactive). The tube area decrease in [7] was -6.3% (inactive). Besides, the GLP1 secretion stimulation in [8] was 2.8% (inactive). For the same compound, the inhibition of viability in test [9] was 12.2% (inactive). Further, the figures for the viability decrease (inhibition) in [10] and in test [11] were 65.3% (active) and 36% (inactive), respectively. Moreover, the call in test [12], in [13], in test [14] and in test [15] was inactive. In addition, the fold change is 1.13 (inactive) in test [16] (setting [20]) and 0.834 in test [16] (setting [21]). The cell count in test [16] (setting [22]) is 8420; in [16] (setting [23]), 7470. Also, the z-score in test [2] was 0.11 (inactive).

For the compound `N[C@@H](Cc1c[nH]c2ccc(O)cc12)C(=O)O`, the nuclear beta-catenin stimulation in test [4] (at 10 µM) is 1.6% (inactive); in test [4] (stimulation, at 2 µM) it was 3.9%. Moreover, in [5], the insulin secretion stimulation was 2.1% (inactive). Also, in test [6], the viability decrease was -0.3% (inactive). Further, in [7], the tube area decrease was 1.7% (inactive). Moreover, in [8], the GLP1 secretion stimulation is 3.1% (inactive). Further, the inhibition of viability in test [9] was 2.5% (inactive). For the same compound, the viability decrease (inhibition) in [10] is -17.1% (inactive); in test [11], -5.7% (inactive). Also, the result in [12], in test [18], in [14], in [19] and in test [15] was inactive. For the same compound, the fold change was 1.04 (inactive) in test [16] (setting [20]) and 0.787 in test [16] (setting [21]). For the same compound, the values for the cell count in test [16] (setting [22]) and in test [16] (setting [23]) were 10300 and 9860, respectively. For the same compound, the z-score in test [2] was 0.37 (inactive).
